Measurements reported in PubChem BioAssay (NCATS).
Results filed as inconclusive are left out. Active and inactive are the calls of the source. The call rests on the fitted dose curve; in most records, active means well fitted curve in the direction sought with a large enough effect; inconclusive means small, poorly fitted or top-dose-only effect, or another doubt; inactive means no such curve, though single readings can be large; an effect the other way counts as inactive or inconclusive.

Legend:
[1] = qHTS of pediatric cancer cell lines to identify multiple opportunities for drug repurposing: Primary screen for DAOY cells (AID 1347090); conditions: DAOY medulloblastoma viability, CellTiter-Glo luminescence, 48 h; series mostly up to 46 µM; further: nearly all actives have a fitted effect of over 55% in size
Summary of the method: (§1)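 Eight- or eleven-point concentration series, 48 h treatment at 37 degrees C in growth media; readout CellTiter-Glo luminescence. Potency and efficacy were taken from the concentration-response curves.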

[2] = qHTS of pediatric cancer cell lines to identify multiple opportunities for drug repurposing: Primary screen for U-2 OS cells (AID 1347096); conditions: U-2 OS viability, CellTiter-Glo luminescence, 48 h; series mostly up to 46 µM; further: nearly all actives have a fitted effect of over 50% in size
Summary of the method: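 Cells (500-1,000/well) in growth media were settled 5 h at 37 degrees C, then given compounds for 48 h. Viability was read as CellTiter-Glo luminescence. Primary runs used MIPE at 11 points (0.78 nM-46 µM) and NPC at 8 points (0.59 nM-46 µM); follow-ups used 11 points.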

[3] = qHTS of pediatric cancer cell lines to identify multiple opportunities for drug repurposing: Primary screen for Saos-2 cells (AID 1347097); conditions: Saos-2 viability, CellTiter-Glo ATP luminescence, 48 h; series mostly up to 46 µM; further: nearly all actives have a fitted effect of over 40% in size
Summary of the method: (§2)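 Luminescence from CellTiter-Glo served as readout of metabolically active cells after 48 h compound exposure. Titrations: MIPE 11-point, from 0.78 nM; NPC 8-point, from 0.59 nM (final). Concentration-response curves came straight from the primary screen.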

[4] = qHTS of pediatric cancer cell lines to identify multiple opportunities for drug repurposing: Primary screen for SK-N-SH cells (AID 1347098); conditions: SK-N-SH viability, CellTiter-Glo luminescence, 48 h; series mostly up to 57 µM; further: nearly all actives have a fitted effect of over 65% in size
Summary of the method: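 Cells (500-1,000/well) rested 5 h, then received compounds for 48 h; metabolically active cells were measured by CellTiter-Glo luminescence. Final concentrations spanned up to 46 µM (MIPE, 11-point) or 0.59 nM-46 µM (NPC, 8-point) in primary screens, 11-point in follow-ups.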

[5] = qHTS of pediatric cancer cell lines to identify multiple opportunities for drug repurposing: Primary screen for A673 cells (AID 1347092); conditions: A673 Ewing sarcoma viability, CellTiter-Glo ATP luminescence, 48 h; series mostly up to 46 µM; further: nearly all actives have a fitted effect of over 45% in size
Summary of the method: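 A673 cells (500-1,000 cells/well in growth media) were pre-incubated 5 h at 37 degrees C, then exposed to compounds for 48 h. Viability was read as CellTiter-Glo luminescence; concentration-response curves came directly from the primary screen.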

[6] = qHTS of pediatric cancer cell lines to identify multiple opportunities for drug repurposing: Primary screen for SK-N-MC cells (AID 1347093); conditions: SK-N-MC viability, CellTiter-Glo luminescence, 48 h; series mostly up to 46 µM
Summary of the method: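 Metabolically active cells were quantified by ATP-dependent luminescence (CellTiter-Glo, 15 min at room temperature) following 48 h treatment. Cells had been plated at 500-1,000 per well and settled for 5 h beforehand.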

[7] = qHTS of pediatric cancer cell lines to identify multiple opportunities for drug repurposing: Primary screen for BT-37 cells (AID 1347094); conditions: BT-37 viability, CellTiter-Glo luminescence, 48 h; series mostly up to 57.3 µM
Summary of the method: as §2

[8] = qHTS of pediatric cancer cell lines to identify multiple opportunities for drug repurposing: Primary screen for NB-EBc1 cells (AID 1347095); conditions: NB-EBc1 neuroblastoma viability, CellTiter-Glo luminescence, 48 h; series mostly up to 46 µM
Summary of the method: as §2

[9] = qHTS of pediatric cancer cell lines to identify multiple opportunities for drug repurposing: Primary screen for SJ-GBM2 cells (AID 1347091); conditions: SJ-GBM2 viability, CellTiter-Glo luminescence, 48 h; series mostly up to 46 µM
Summary of the method: as §1

Measured: Potency
Potency means the concentration at half of the fitted maximal effect.

CCCCCCCCCC(CC)c1ccc(S(=O)(=O)O)cc1 (stereo unspecified)
active: [3] 30.6 µM
inactive: [1] | [2] | [4]

CCCCCCCCc1ccc(O)cc1
inactive: [1] | [2]

O=C1CCC[C@@H]2[C@H]3CCCN4CCC[C@@H](CN12)[C@@H]34
inactive: [1] | [5] | [6] | [7] | [8] | [2] | [3] | [4]

CO/C=C(/C(=O)OC)c1ccccc1Oc1cc(Oc2ccccc2C#N)ncn1
active: [1] 9.69 µM | [6] 17.2 µM | [8] 27.3 µM

CN[C@@H]1Cc2cccc3[nH]c(=O)n(c23)C1
inactive: [1] | [9] | [6] | [7] | [8] | [2] | [3] | [4]

O=[N+]([O-])c1c2ccccc2cc2ccccc12
inactive: [9]

CC1=C(C(=O)O)N2C(=O)[C@@H](N)[C@H]2SC1
inactive: [1] | [5] | [6] | [7] | [8] | [3] | [4]

O=S(=O)(c1ccc(Cl)cc1)c1ccc(Cl)cc1
inactive: [1] | [5]

O=C(N[C@@H](COc1ccc2[nH]c(=O)[nH]c2c1)c1ccccc1)c1cccn(Cc2ccc(F)c(F)c2)c1=O
active: [9] 20.9 µM | [6] 18.7 µM | [3] 18.7 µM

O=C(Oc1ccc([N+](=O)[O-])cc1)N1CCN(Cc2cccc(Oc3ccccc3)c2)CC1
inactive: [9] | [7] | [8] | [2]
active: [5] 18.7 µM | [6] 18.7 µM

C=CCON=C(C[C@H]1O[C@@H]2O[C@]3(C)CC[C@@H]4[C@H](C)CC[C@@H]([C@H]1C)[C@@]24OO3)[C@H]1O[C@@H]2O[C@]3(C)CC[C@H]4[C@H](C)CC[C@@H]([C@@H]1C)[C@@]24OO3
inactive: [2] | [3] | [4]
active: [9] 0.372 µM | [6] 0.332 µM | [7] 0.432 µM | [8] 0.372 µM

Nc1ccc(Cl)cc1N
inactive: [1] | [9] | [6] | [2]

CCCN(CCC)c1c([N+](=O)[O-])cc(S(N)(=O)=O)cc1[N+](=O)[O-]
active: [1] 48.6 µM | [9] 43.3 µM | [6] 38.6 µM | [7] 31.7 µM | [8] 30.6 µM | [3] 30.6 µM | [4] 49.8 µM

CCCCCCCCCCCCCCCC[N+](C)(C)C
active: [1] 13.3 µM | [5] 4.22 µM | [6] 5.31 µM | [7] 15.5 µM | [4] 17.2 µM

O=[N+]([O-])c1cc([N+](=O)[O-])c2ccccc2c1
active: [6] 10.9 µM
inactive: [1] | [5] | [7] | [2] | [3] | [4]

c1cc2c(cc1[C@H]1OC[C@H]3[C@H]1CO[C@H]3c1ccc3c(c1)OCO3)OCO2
inactive: [1] | [5] | [6] | [7] | [8]

CCC(=O)OC1CCC2C3CCC4=CC(=O)CC[C@@]4(C)C3CC[C@]12C (stereo partly specified)
inactive: [1] | [9] | [7] | [8] | [2] | [3] | [4]
active: [6] 9.35 µM

Cc1ccccc1-n1c(Cn2ncc3c(N)ncnc32)nc2cccc(C)c2c1=O
inactive: [2]
active: [1] 0.0935 µM | [6] 0.0132 µM | [7] 0.0086 µM | [8] 0.0935 µM | [3] 0.0083 µM

CC[C@H]1C=CC=CC[C@@H](C)[C@H](O)[C@@](C)(O)C(=O)[C@@H](C)[C@H](O)[C@@H](C)C(=O)[C@@H](C)[C@H](O)[C@@H](C)C=CC(=O)O[C@@H]2[C@@H](C)[C@H](CC1)O[C@]1(CC[C@H](C)[C@H](C[C@@H](C)O)O1)[C@H]2C
inactive: [4]
active: [1] 0.0037 µM | [6] 0.0033 µM | [7] 0.0022 µM | [8] 0.0132 µM

COc1ccc(C(c2ccc(OC)cc2)C(Cl)(Cl)Cl)cc1
active: [9] 21.5 µM | [5] 38.2 µM | [6] 42.8 µM | [8] 13.5 µM | [3] 30.3 µM | [4] 49.8 µM

Nc1ccc(N=Nc2ccccc2)cc1
active: [5] 24.3 µM

CC(C)[C@]12O[C@@H]1[C@@H]1O[C@]13[C@]1(O[C@H]1C[C@@H]1C4=C(CC[C@@]13C)C(=O)OC4)[C@H]2O
active: [5] 0.001 µM | [6] 0.001 µM | [7] 0.001 µM | [8] 0.001 µM | [2] 0.001 µM | [3] 1.66 µM

O=S(=O)(CC1CS1)c1ccc(Oc2ccccc2)cc1 (stereo unspecified)
active: [5] 9.35 µM | [7] 19.3 µM | [8] 23.5 µM | [4] 24.1 µM

Nc1ccc([N+](=O)[O-])cc1
inactive: [1] | [5] | [6] | [7] | [8] | [4]

CCOC(=O)c1c(C(C#N)=CN)c2ccc(Cl)c(Cl)c2n1C
active: [6] 18.7 µM
inactive: [5] | [7] | [2]

C[C@]12CC[C@H]3[C@@H](CCC4=CC(=O)CC[C@@]43C)[C@H]1CC[C@H]2O
inactive: [1] | [9] | [6] | [8] | [3] | [4]

C[C@@H]1CC[C@@]2(OC1)O[C@H]1C[C@H]3[C@@H]4CC=C5C[C@@H](O[C@@H]6O[C@H](CO)[C@@H](O[C@@H]7O[C@@H](C)[C@H](O)[C@@H](O)[C@@H]7O)[C@H](O)[C@@H]6O[C@@H]6O[C@@H](C)[C@H](O)[C@@H](O)[C@@H]6O)CC[C@]5(C)[C@@H]4CC[C@]3(C)[C@@H]1[C@H]2C
active: [1] 7.43 µM | [5] 3.72 µM | [6] 1.32 µM | [7] 6.85 µM | [8] 4.69 µM | [2] 9.35 µM | [4] 12.1 µM

CSCC[C@@H](NC(=O)[C@@H](Cc1ccccc1)NC(=O)CNC(=O)CNC(=O)[C@@H](N)Cc1ccc(O)cc1)C(=O)O
inactive: [1] | [5] | [6] | [7] | [8] | [2] | [3] | [4]

c1ccc(CCCN2CCN(CCOC(c3ccccc3)c3ccccc3)CC2)cc1
inactive: [2]
active: [1] 29.6 µM | [5] 23.5 µM | [7] 24.3 µM

COc1ccc(CC2NCCc3cc(OC)c(OC)cc32)cc1OC (stereo unspecified)
inactive: [1] | [7] | [8] | [2] | [3] | [4]
